Laboratory results as given in PubChem BioAssay (Tox21).
Inconclusive results are not listed. Active and inactive are the calls of the source. Unless noted, calls follow the shape of the dose curve; as a rule, active = well fitted curve in the direction sought with a large enough effect in the repeat runs; inconclusive = weak or mixed curves; inactive = no such curve, though single readings can be large; an effect the other way counts as inactive or inconclusive.

Columns and labels:
[1] = qHTS assay to test for compound auto fluorescence at 535 nm (green) in HEK293 cells (AID 720680)
[2] = qHTS assay to test for compound auto fluorescence at 460 nm (blue) in HEK293 cell free culture (AID 720681)
In short: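 Compounds were added to cell-free DMEM with 10% FBS and fluorescence read directly. The blue channel used 405 nm excitation and 460 nm emission, with triamterene as the reference fluorophore.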

[3] = qHTS assay to test for compound auto fluorescence at 535 nm (green) in HEK293 cell free culture (AID 720682)
In short: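 Measurement is a direct plate read of green fluorescence (485 nm in, 535 nm out) after compound addition to serum-supplemented DMEM lacking cells, with fluorescein used to express intensities.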

[4] = qHTS assay to test for compound auto fluorescence at 590 nm (red) in HEK293 cell free culture (AID 720683)
In short: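 Cell-free wells of DMEM with 10% FBS received compound, and intrinsic fluorescence was read at excitation/emission 540/590 nm. Values expressed as equivalence to Rose Bengal sodium.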

[5] = qHTS assay to test for compound auto fluorescence at 590 nm (red) in HepG2 cell free culture (AID 720684)
In short: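 Compound was pinned into wells holding MEM with 10% FBS and no cells, and red fluorescence was read at Ex/Em 540/590 nm. Signal is expressed as auto fluorescence equivalency relative to Rose Bengal sodium.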

[6] = qHTS assay to test for compound auto fluorescence at 460 nm (blue) in HepG2 cell free culture (AID 720685)
In short: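 Compound (23 nL) or DMSO pinned into cell-free MEM with 10% FBS; blue fluorescence read at 405/460 nm excitation/emission, expressed as auto-fluorescence equivalency to triamterene.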

[7] = qHTS assay to test for compound auto fluorescence at 535 nm (green) in HepG2 cell free culture (AID 720686)
[8] = qHTS assay to test for compound auto fluorescence at 460 nm (blue) in HepG2 cells (AID 720687)
In short: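 HepG2 cells in MEM with 10% FBS, attached overnight at 37 C, were exposed to compound or DMSO for 1 hr at 37 C, 5% CO2. Blue fluorescence was read at 405/460 nm, with triamterene as reference fluorophore.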

[9] = target: Glucocorticoid receptor (Homo sapiens) (UniProt P04150); experiment: qHTS assay to identify small molecule agonists of the glucocorticoid receptor (GR) signaling pathway (AID 720691; active = well fitted activation curve with a large enough effect in the signal ratio in the repeat runs, not every such curve was filed as active; the % refers to the signal ratio)
In short: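 Reporter read-out: fluorescence intensity following 2 h room-temperature LiveBLAzer B/G FRET substrate loading. Prior step: GR-bla HeLa cells held 4 h, then treated 18 h at 37 C.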

[10] = target: Glucocorticoid receptor (Homo sapiens) (UniProt P04150); experiment: qHTS assay to identify small molecule antagonists of the glucocorticoid receptor (GR) signaling pathway (AID 720692; active = well fitted inhibition curve with a large enough effect in the signal ratio in the repeat runs, not every such curve was filed as active; the % refers to the signal ratio)
In short: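 Dexamethasone (5 nM final) stimulated a stably integrated GRE-beta-lactamase reporter in HeLa cells during 18 h co-incubation with compounds; signal was quantified as fluorescence intensity of B/G FRET substrate after 2 h.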

[11] = qHTS assay to identify small molecule antagonists of the glucocorticoid receptor (GR) signaling pathway - cell viability counter screen (AID 720693); also: nearly all actives have a fitted effect of over 55% in size
[12] = qHTS assay for identifying genotoxic compounds that show differential cytotoxicity against isogenic chicken DT40 cell lines with known DNA damage response pathways - Rad54/Ku70 mutant cell line (AID 743015); also: nearly all actives have a fitted effect of over 60% in size; also: potency is read from the fitted curve at half-maximal effect
[13] = qHTS assay to identify small molecule antagonists of the androgen receptor (AR) signaling pathway - cell viability counter screen (AID 743033; also: nearly all actives have a fitted effect of over 45% in size)
[14] = qHTS assay to identify small molecule antagonists of the androgen receptor (AR) signaling pathway using the MDA cell line - cell viability counter screen (AID 743041; also: nearly all actives have a fitted effect of over 45% in size)
In short: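 MDA-kb2 AR-luc cells (MMTV-luciferase, AR/GR responsive) treated with compounds plus R1881 agonist for 16 h at 37C. CellTiter-Fluor added at 15.5 h; fluorescence read after 30 min in the same wells.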

[15] = qHTS assay for identifying genotoxic compounds that show differential cytotoxicity against isogenic chicken DT40 cell lines with known DNA damage response pathways - wild type cell line (AID 743012); also: nearly all actives have a fitted effect of over 60% in size
In short: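 Using parental DT40 (300 cells/well), compounds delivered in DMSO incubate 40 h at 37 C/5% CO2. CellTiter-Glo reagent then stands 30 min at room temperature, and luminescence gives cell viability.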

[16] = qHTS assay for identifying genotoxic compounds that show differential cytotoxicity against isogenic chicken DT40 cell lines with known DNA damage response pathways - Rev3 mutant cell line (AID 743014); also: nearly all actives have a fitted effect of over 55% in size
[17] = target: Androgen receptor (Homo sapiens) (UniProt P10275); experiment: qHTS assay to identify small molecule agonists of the androgen receptor (AR) signaling pathway (AID 743036; active = well fitted activation curve with a large enough effect in the signal ratio in the repeat runs, with a control signal flat, not every such curve was filed as active; the % refers to the signal ratio)
In short: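 Beta-lactamase under UAS control, stably integrated in HEK293 GripTite cells, reports receptor activation. After 16 h compound treatment, cells received FRET substrate for 2 h at room temperature before fluorescence reading.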

[18] = target: Androgen receptor (Homo sapiens) (UniProt P10275); experiment: qHTS assay to identify small molecule agonists of the androgen receptor (AR) signaling pathway using the MDA cell line (AID 743040; also: nearly all actives have a fitted effect of over 20% in size)
In short: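 MDA-kb2 breast carcinoma cells carrying MMTV-luciferase (responsive to AR and GR), plated 5 h then treated 16 h with compounds at 37C, 0% CO2. Read-out was ONE-Glo luminescence after 30 min at room temperature.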

[19] = target: Androgen receptor (Homo sapiens) (UniProt P10275); experiment: qHTS assay to identify small molecule antagonists of the androgen receptor (AR) signaling pathway using the MDA cell line (AID 743042; also: nearly all actives have a fitted effect of over 55% in size)
In short: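 MDA-kb2 breast carcinoma cells carrying MMTV-luciferase (AR/GR responsive) were co-treated with compounds and the agonist R1881 for 16 h at 37C. Inhibition read as ONE-Glo luminescence; CellTiter-Fluor fluorescence measured in parallel for cytotoxicity.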

[20] = target: Androgen receptor (Homo sapiens) (UniProt P10275); experiment: qHTS assay to identify small molecule antagonists of the androgen receptor (AR) signaling pathway (AID 743035; active = well fitted inhibition curve with a large enough effect in the signal ratio in the repeat runs, not every such curve was filed as active; the % refers to the signal ratio)
In short: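 Using qHTS, AR-UAS-bla GripTite HEK293 cells received compound, then R1881, and were cultured 16 h at 37C/5% CO2 before a 2 h room-temperature LiveBLAzer B/G FRET substrate step and fluorescence measurement.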
% is scaled to controls: 0 for no effect and ±100 for the full control effect.

Glucocorticoid receptor (Homo sapiens), sequence (P04150 whole entry, looked up): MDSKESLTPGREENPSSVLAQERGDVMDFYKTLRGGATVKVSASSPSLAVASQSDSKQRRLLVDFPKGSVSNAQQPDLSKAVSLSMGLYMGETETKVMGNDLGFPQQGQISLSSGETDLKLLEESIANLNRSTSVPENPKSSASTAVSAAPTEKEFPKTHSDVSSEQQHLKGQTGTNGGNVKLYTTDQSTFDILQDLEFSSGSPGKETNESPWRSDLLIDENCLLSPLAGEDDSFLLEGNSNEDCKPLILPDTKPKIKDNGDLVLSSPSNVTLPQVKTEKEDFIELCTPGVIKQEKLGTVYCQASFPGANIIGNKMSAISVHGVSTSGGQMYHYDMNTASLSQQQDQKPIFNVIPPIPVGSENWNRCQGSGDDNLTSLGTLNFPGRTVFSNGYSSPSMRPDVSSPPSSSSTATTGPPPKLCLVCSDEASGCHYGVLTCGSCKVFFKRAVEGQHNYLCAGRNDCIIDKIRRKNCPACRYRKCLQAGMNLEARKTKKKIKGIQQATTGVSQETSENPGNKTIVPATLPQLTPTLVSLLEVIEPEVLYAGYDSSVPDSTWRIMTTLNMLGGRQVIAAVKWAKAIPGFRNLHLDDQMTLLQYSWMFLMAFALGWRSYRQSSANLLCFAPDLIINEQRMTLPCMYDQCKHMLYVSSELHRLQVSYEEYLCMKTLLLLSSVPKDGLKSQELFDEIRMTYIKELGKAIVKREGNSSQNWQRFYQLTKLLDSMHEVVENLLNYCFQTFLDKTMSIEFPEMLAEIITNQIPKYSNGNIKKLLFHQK
Androgen receptor (Homo sapiens), sequence (P10275 whole entry, looked up): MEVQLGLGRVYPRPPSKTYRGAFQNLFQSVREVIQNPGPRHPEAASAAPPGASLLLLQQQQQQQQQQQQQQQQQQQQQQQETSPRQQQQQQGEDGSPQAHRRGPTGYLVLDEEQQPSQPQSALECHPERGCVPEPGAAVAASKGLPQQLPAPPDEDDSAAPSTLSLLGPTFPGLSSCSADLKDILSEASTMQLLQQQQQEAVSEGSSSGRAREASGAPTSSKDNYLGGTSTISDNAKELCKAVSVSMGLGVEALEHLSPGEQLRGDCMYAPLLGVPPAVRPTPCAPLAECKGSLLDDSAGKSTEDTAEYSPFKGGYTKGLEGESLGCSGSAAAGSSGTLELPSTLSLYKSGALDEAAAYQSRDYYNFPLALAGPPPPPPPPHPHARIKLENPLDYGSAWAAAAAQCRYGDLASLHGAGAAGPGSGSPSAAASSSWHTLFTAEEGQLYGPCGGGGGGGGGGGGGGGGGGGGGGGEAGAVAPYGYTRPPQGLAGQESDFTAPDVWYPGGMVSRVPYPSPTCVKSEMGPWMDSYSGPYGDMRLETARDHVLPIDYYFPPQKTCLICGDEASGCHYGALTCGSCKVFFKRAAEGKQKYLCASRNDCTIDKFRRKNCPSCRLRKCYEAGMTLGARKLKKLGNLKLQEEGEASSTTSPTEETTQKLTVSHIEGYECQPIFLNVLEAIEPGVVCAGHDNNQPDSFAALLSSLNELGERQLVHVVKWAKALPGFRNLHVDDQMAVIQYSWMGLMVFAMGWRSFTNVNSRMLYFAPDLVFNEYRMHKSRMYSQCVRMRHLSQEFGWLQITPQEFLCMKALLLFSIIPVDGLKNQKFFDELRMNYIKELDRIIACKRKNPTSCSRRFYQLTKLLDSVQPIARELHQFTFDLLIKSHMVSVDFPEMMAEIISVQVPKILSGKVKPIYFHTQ

C=C(C)C(=O)NCCC[N+](C)(C)C
inactive: outcome [1] | Potency [2] | outcome [3] | outcome [4] | outcome [5] | Potency [6] | outcome [7] | Potency [8] | Potency [9] | Potency [10] | outcome [11] | Potency [12] | outcome [13] | Potency [14]

O=C(O)/C=C/c1ccc(Cn2ccnc2)cc1
inactive: fluorescence, % of fluorescein [1] -0.0116% [at 18.6 µM] | fluorescence, % of fluorescent control [2] 0.209% [at 18.6 µM] | activity change [3] 0.0066% [at 18.6 µM] | fluorescence, % of fluorescent control [4] -0.0715% [at 18.6 µM] | fluorescence, % of Rose Bengal [5] -0.307% [at 18.6 µM] | fluorescence, % of fluorescent control [6] -0.0401% [at 18.6 µM] | fluorescence, % of fluorescein control [7] -0.0119% [at 18.6 µM] | fluorescence, % of fluorescent control [8] 0.143% [at 18.6 µM] | Potency [9] | Potency [10] | outcome [11] | Potency [15] | Potency [12] | outcome [13] | Potency [14]

COc1ccc(COC=O)cc1
inactive: outcome [1] | Potency [2] | outcome [3] | outcome [4] | outcome [5] | Potency [6] | outcome [7] | Potency [8] | Potency [9] | Potency [10] | outcome [11] | Potency [15] | Potency [16] | Potency [12] | outcome [13] | Potency [14]

CCCCCN(CCCCC)C(=O)C(CCC(=O)O)NC(=O)c1ccc(Cl)c(Cl)c1 (centres undefined)
inactive: outcome [1] | Potency [2] | outcome [3] | outcome [4] | outcome [5] | Potency [6] | outcome [7] | Potency [8] | Potency [9] | Potency [10] | outcome [11] | Potency [15] | Potency [12] | outcome [13] | outcome [17] | Potency [18] | Potency [14] | outcome [19]

O=S(=O)(O)c1ccccc1O
inactive: outcome [1] | Potency [2] | outcome [3] | outcome [4] | outcome [5] | Potency [6] | outcome [7] | Potency [8] | Potency [9] | Potency [10] | outcome [11] | Potency [15] | Potency [16] | Potency [12] | outcome [13] | Potency [20] | outcome [17] | Potency [18] | Potency [14] | outcome [19]

CCCCc1ccc(N)cc1
inactive: outcome [1] | Potency [2] | outcome [3] | outcome [4] | outcome [5] | Potency [6] | outcome [7] | Potency [8] | Potency [9] | Potency [10] | Potency [15] | Potency [16] | Potency [12] | outcome [13] | Potency [14]

COc1cc(C)cc(O)c1
inactive: outcome [1] | Potency [2] | outcome [3] | outcome [4] | outcome [5] | Potency [6] | outcome [7] | Potency [8] | Potency [9] | outcome [11] | Potency [15] | Potency [16] | Potency [12] | outcome [13] | Potency [14]

C(=C(c1ccccc1)c1ccccc1)c1ccccc1
inactive: outcome [1] | Potency [2] | outcome [3] | outcome [4] | outcome [5] | Potency [6] | outcome [7] | Potency [8] | Potency [9] | Potency [10] | outcome [11] | outcome [13] | Potency [14]

CC(=O)N[C@@H](CCC(N)=O)C(=O)O
inactive: outcome [1] | Potency [2] | outcome [3] | outcome [4] | outcome [5] | Potency [6] | outcome [7] | Potency [8] | Potency [9] | Potency [10] | Potency [15] | Potency [16] | Potency [12] | outcome [13] | Potency [14]

CCCCCCCCN(C)CCCCCCCC
inactive: outcome [1] | Potency [2] | outcome [3] | outcome [4] | outcome [5] | Potency [6] | outcome [7] | Potency [8] | Potency [9] | Potency [10] | outcome [11] | outcome [13] | Potency [20] | Potency [18] | Potency [14] | outcome [19]

N#CCN(CC#N)CCN(CC#N)CC#N
inactive: outcome [1] | Potency [2] | outcome [3] | outcome [4] | outcome [5] | Potency [6] | outcome [7] | Potency [8] | Potency [9] | Potency [10] | Potency [15] | Potency [16] | Potency [12] | outcome [13] | Potency [14]

COc1cc(CCC(C)=O)ccc1O
inactive: outcome [1] | Potency [2] | outcome [3] | outcome [4] | outcome [5] | Potency [6] | outcome [7] | Potency [8] | Potency [9] | Potency [10] | Potency [12] | outcome [13] | Potency [18] | Potency [14] | outcome [19]

CC1=CCC2C(C1)C2(C)C (centres undefined)
inactive: outcome [1] | Potency [2] | outcome [3] | outcome [4] | outcome [5] | Potency [6] | outcome [7] | Potency [8] | Potency [9] | Potency [10] | outcome [13] | Potency [20] | outcome [17] | Potency [18] | Potency [14] | outcome [19]

N#CC1(O)CCCCC1
inactive: outcome [1] | Potency [2] | outcome [3] | outcome [4] | outcome [5] | Potency [6] | outcome [7] | Potency [8] | Potency [9] | outcome [11] | Potency [15] | Potency [12] | outcome [13] | Potency [14]

CCC(=O)/C=C/c1ccc(OC)cc1
inactive: outcome [1] | Potency [2] | outcome [3] | outcome [4] | outcome [5] | Potency [6] | outcome [7] | Potency [8] | Potency [9] | outcome [11] | outcome [13] | Potency [14]
active: Potency [12] 54.5 µM

CC(C)CCOC(=O)CC(C)C
inactive: outcome [1] | Potency [2] | outcome [3] | outcome [4] | outcome [5] | Potency [6] | outcome [7] | Potency [8] | Potency [9] | outcome [11] | Potency [16] | Potency [12] | outcome [13] | Potency [14]
